Reference: the supplement of paper PMC7695840

What was measured:
[1] = system: Staphylococcus aureus MW2 delta-mecA (mecA-); assay: normalized GFP fluorescence (growth of mecA- strain) (fraction of control range); higher = more growth of mecA- strain; conditions: compound concentration: 150 uM; cefoxitin: subinhibitory; fluorescent label: GFP
In short: (§1)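 Pre-induced S. aureus MW2 mecA+ (DsRed) and ΔmecA (GFP) cells were mixed 1:1 in LB with a daily-set subinhibitory cefoxitin dose. They were dispensed at 5 µL/well onto 150 μM compound (1.5% DMSO) in 1536-well plates, single replicate. Growth was 20 h at 37 °C, 90% humidity, unshaken, and DsRed (540/590) and GFP (485/520) were then read. Each channel was scaled per plate between the medians of the single-strain controls. Plates with high No Treatment ratios and rows with DsRed/GFP >10 were excluded.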

[2] = system: Staphylococcus aureus MW2 (mecA+); assay: normalized DsRed fluorescence (growth of mecA+ strain) (fraction of control range); higher = more growth of mecA+ strain; conditions: compound concentration: 150 uM; cefoxitin: subinhibitory; fluorescent label: DsRed
In short: as §1

Row | Compound | normalized GFP fluorescence [1] | normalized DsRed fluorescence [2]
1 | CCc1nc(N)nc(N)c1-c1ccc(Cl)cc1 | 0.211 | 0.879
2 | CC[N+](CC)(CC)CCOc1cccc(OCC[N+](CC)(CC)CC)c1OCC[N+](CC)(CC)CC | 0.163 | 0.336
3 | Cc1ccc(=O)n(-c2ccccc2)c1 [Pirfenidone] | 0.368 | 0.778
4 | c1ccc([C@H]2CN3CCSC3=N2)cc1 | 0.522 | 0.535
5 | CC(C)NCC(O)COc1ccc(COCCOC(C)C)cc1 (centres undefined) | 0.499 | 0.658
6 | CCC(=O)OCC(=O)[C@@]1(OC(=O)CC)[C@@H](C)C[C@H]2[C@@H]3CCC4=CC(=O)C=C[C@]4(C)[C@@]3(Cl)[C@@H](O)C[C@@]21C | 0.322 | 0.958
7 | Cc1ccccc1C(OCCN(C)C)c1ccccc1 (centres undefined) | 0.779 | 1.23
8 | CCOC(=O)[C@H](CCc1ccccc1)N[C@@H](C)C(=O)N1Cc2ccccc2C[C@H]1C(=O)O | 0.324 | 0.737
9 | CC12CCC(CC1=O)C2(C)C (centres undefined) | 0.212 | 1.15
10 | Cc1ccc([C@@H]2O[C@H](CO)[C@@H](O)[C@H](O)[C@H]2O)cc1Cc1ccc(-c2ccc(F)cc2)s1 [Canagliflozin] | -0.0143 | 0.755
11 | CCCc1nc(C)c2c(O)nc(-c3cc(S(=O)(=O)N4CCN(CC)CC4)ccc3OCC)nn12 | 0.68 | 0.461
12 | C[C@@H]1C[C@H]2[C@@H]3C[C@H](F)C4=CC(=O)C=C[C@]4(C)[C@@]3(F)[C@@H](O)C[C@]2(C)[C@@]1(O)C(=O)CO | 0.766 | 0.847
13 | Cc1ccc(N(CC2=NCCN2)c2cccc(O)c2)cc1 | 0.3 | 0.634
14 | C[C@]12CCC(=O)C=C1C=C[C@@H]1[C@@H]2CC[C@@]2(C)[C@H]1CC[C@@]21CCC(=O)O1 | 0.191 | 0.593
15 | O=C(NCC(O)CO)c1c(I)c(C(=O)NCC(O)CO)c(I)c(N(CCO)C(=O)CO)c1I (centres undefined) | 0.368 | 1.04
16 | CN1CCC(OC(c2ccccc2)c2ccccc2)CC1 | 0.0847 | 1.1
17 | COC(=O)Nc1nc2cc(C(=O)c3ccc(F)cc3)ccc2[nH]1 | 0.715 | 0.661
